Data as given in PubChem BioAssay (NCI).
The panel holds about 83,000 compounds, 20% with a hit somewhere; the sample as a whole holds those more often.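 Interpretation: 100, growth as untreated; towards 0, rising growth inhibition; 0, no net growth; 0 to -100, cell death. Compounds scoring below 10 were considered active.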 Unmarked numbers belong to inactive results. The source made the active and inactive calls.

Tests used:
Assay in all cases: NCI-60 one-dose screen, 48 h (100 = growth as untreated, 0 = no growth, -100 = all killed)
Conditions in all cases: 10 µM unless noted
NCI-H23 lung = tested on: NCI-H23 lung
NCI-H226 lung = tested on: NCI-H226 lung
NCI-H322M lung = tested on: NCI-H322M lung
HOP-62 NSCLC = tested on: HOP-62 NSCLC
NCI-H460 lung = tested on: NCI-H460 lung
HOP-92 NSCLC = tested on: HOP-92 NSCLC
NCI-H522 lung = tested on: NCI-H522 lung
A549/ATCC NSCLC = tested on: A549/ATCC NSCLC
786-0 renal = tested on: 786-0 renal
COLO 205 colon = tested on: COLO 205 colon
DU-145 prostate = tested on: DU-145 prostate
K-562 leukemia = tested on: K-562 leukemia
MALME-3M melanoma = tested on: MALME-3M melanoma
MDA-MB-231 breast = tested on: MDA-MB-231 breast
RXF 393 renal = tested on: RXF 393 renal
SF-268 CNS = tested on: SF-268 CNS
SF-295 CNS = tested on: SF-295 CNS
SF-539 CNS = tested on: SF-539 CNS
UACC-257 melanoma = tested on: UACC-257 melanoma
M14 melanoma = tested on: M14 melanoma

Structure (SMILES)	growth (NCI-H23 lung)	growth (NCI-H226 lung)	growth (NCI-H322M lung)	growth (HOP-62 NSCLC)	growth (NCI-H460 lung)	growth (HOP-92 NSCLC)	growth (NCI-H522 lung)	growth (A549/ATCC NSCLC)	growth (786-0 renal)	growth (COLO 205 colon)	growth (DU-145 prostate)	growth (K-562 leukemia)	growth (MALME-3M melanoma)	growth (MDA-MB-231 breast)	growth (RXF 393 renal)	growth (SF-268 CNS)	growth (SF-295 CNS)	growth (SF-539 CNS)	growth (UACC-257 melanoma)	growth (M14 melanoma)
O=[N+]([O-])c1ccc([Se]C2CCCCC2Cl)c([N+](=O)[O-])c1 (stereo not given)	40.3%	73.5%	55.7%	7.16% (active)	57.7%	53.8%	63.3%	45.5%	128%	102%	82.1%	105%	69.8%	61.7%	67.7%	14.3%	-41.3% (active)	-87.3% (active)	59.2%	40.2%
CC(=O)OC[C@]1(C)C=C2C(=O)[C@](C)(O)C3(CC3)C(C)=C2[C@H]1O	-35.5% (active)	-15% (active)	-23.1% (active)	-29.4% (active)	-37.4% (active)	-25.8% (active)	-52.5% (active)	-21.4% (active)	-46.2% (active)	-33.5% (active)	-19.4% (active)	27.2%	-78.8% (active)	-28.1% (active)	-79.4% (active)	-8.2% (active)	-19.3% (active)	-68.9% (active)	-28.9% (active)	-66.9% (active)
COc1cc2c(c(OC)c1OC)-c1ccc([O-])c(=O)cc1[C@@H](NC(C)=O)CC2.COc1cc2c(c(OC)c1OC)-c1ccc([O-])c(=O)cc1[C@@H](NC(C)=O)CC2.[Cu+2]	27.1%	37.8%	57%	27.4%	5.2% (active)	9.89% (active)	-24.5% (active)	45.1%	43%	9.04% (active)	4.95% (active)	2.76% (active)	52.5%	35.5%	13.4%	27.1%	18.7%	-17.2% (active)	45.1%	7.83% (active)
O=C(CN1CCN(C(=O)c2ccco2)CC1)Nc1ccc(Cl)cc1C(=O)c1ccccc1Cl	85.3%	95.1%	98.2%	105%	104%	73.9%	67.7%	77.2%	95.8%	95.9%	111%	80.6%	104%	49.2%	-11.8% (active)	90.7%	109%	99.8%	86.2%	90.4%
CCCCCCCCC(CO)NCCc1ccccc1 (stereo not given)	105%	98.6%	88.8%	98%	102%	77.9%	73.7%	83.7%	102%	107%	102%	80.7%	109%	93.1%	136%	99.7%	98.1%	115%	85.7%	92.5%
O=C(c1cccc(O)c1O)c1cn(Cc2ccc(F)cc2)c2cccc(O)c12	47.8%	61.5%	37.9%	31%	11.4%	-9.9% (active)	-36.5% (active)	30.5%	31.2%	50.3%	36.2%	22.1%	58.9%	39.1%	70%	26.3%	41.9%	13.8%	34.4%	-64.3% (active)
COc1cc(/C=C/[N+](=O)[O-])c([N+](=O)[O-])cc1OC	79.6%	16.1%	110%	81.1%	76.1%	94.2%	-89.9% (active)	78%	-30.7% (active)	-52.7% (active)	38.6%	10.9%	11.7%	-12.1% (active)	-92.9% (active)	48.3%	107%	-32.4% (active)	65.7%	7.35% (active)
OCCNC(Cc1ccccc1)c1ccc2c(c1)OCO2 (stereo not given)	100%	96.5%	98.4%	77.7%	106%	73.1%	67.5%	90.8%	95.5%	91%	101%	84.1%	90.8%	98.7%	109%	97.9%	90%	104%	90.1%	88.5%
CC(C)(C)C(=O)OCOP(=O)(NCc1ccccc1)C1CCCN(O)C1=O (stereo not given)	49.1%	32.4%	27.8%	23.4%	7.07% (active)	34%	8.18% (active)	29.9%	23.9%	45.7%	55%	32.3%	19.9%	22.6%	8.85% (active)	10.5%	60.3%	45.2%	57.3%	38.4%
CC(=O)O[C@H]1CC[C@H]2[C@@H]3CC=C4c5nc(-c6ccccc6)sc5CC[C@]4(C)[C@H]3CC[C@]12C	71.7%	95.5%	91.4%	72.1%	39.4%	102%	43.8%	57.9%	66.3%	7.45% (active)	86.1%	8.09% (active)	93.9%	64.2%	79.2%	78.9%	-0.49% (active)	13.8%	64.6%	61.5%
C[C@@]12CC=C3c4nc(Nc5cccc(O)c5)sc4CC[C@]3(C)[C@H]1CC[C@]1(C)C(=O)CC[C@@H]21	63.7%	94.5%	72.8%	27.5%	43.9%	64.3%	-56.4% (active)	55.4%	-0.522% (active)	34.4%	12.7%	4.81% (active)	35.3%	39.5%	-6.67% (active)	43.1%	-47.7% (active)	-41.8% (active)	79.6%	54.8%
O=[N+]([O-])/C=C\c1ccc(Cl)c(Cl)c1	77%	73.8%	105%	95.6%	67.2%	59.2%	74%	57.5%	74%	41.1%	70%	11.8%	-0.637% (active)	74.8%	-79.8% (active)	69.2%	98.8%	65.2%	69.6%	-9.23% (active)
Clc1cccc(N2COOC3(OOC2)C2CC4CC(C2)CC3C4)c1	49%	96.2%	99.6%	73%	87.2%	-7.89% (active)	2.67% (active)	76%	7.65% (active)	111%	89.6%	66.2%	73.5%	98.9%	92.1%	83.8%	86.1%	73.3%	98%	93.8%
COc1cc2ncnc(Nc3ccc(F)c(Cl)c3)c2cc1OCC(=O)N1CCN(C)CC1	98.1%	102%	26.6%	96.9%	104%	75.1%	39.2%	76.9%	70.9%	104%	62.6%	82.8%	96.5%	94.7%	88.8%	73.6%	92.8%	98.2%	104%	97.5%
C/C(=C\c1ccn(-c2ccc(N)c(F)c2)n1)[C@@H]1C[C@@H]2O[C@]2(C)CCC[C@H](C)[C@H](O)[C@@H](C)C(=O)C(C)(C)[C@@H](O)CC(=O)O1	30.4%	50.9%	25.7%	38.1%	15.9%	53.2%	18.7%	26.5%	25.3%	-8.2% (active)	-26% (active)	10.5%	46.3%	19.6%	0.639% (active)	30%	17.1%	-26.4% (active)	68.7%	13.3%
